The entries come from a sample that favours hits as a whole.
NOMO-1 viab – STK33 inhibitor candidate reducing NOMO-1 cell viability; NOMO-1 AML viability, CellTiter-Glo luminescence, 72 h; AID 2330; inhibition, % (concentration not given with the values); hit rate 7.5% among 37,000; in the data active = inhibition above about 80%; inconclusive = no clear call, values can overlap the other calls
STK33 kin inh – human STK33 kinase inhibition. ADP-Glo luminescence, MBP substrate. hit rate 0.44% among 27,000. inhibition, % at 12.5 µM. AID 2322; in the data active = inhibition above about 20%; inconclusive = no clear call, values can overlap the other calls
Target sequence (Q9BYT3 whole entry, looked up): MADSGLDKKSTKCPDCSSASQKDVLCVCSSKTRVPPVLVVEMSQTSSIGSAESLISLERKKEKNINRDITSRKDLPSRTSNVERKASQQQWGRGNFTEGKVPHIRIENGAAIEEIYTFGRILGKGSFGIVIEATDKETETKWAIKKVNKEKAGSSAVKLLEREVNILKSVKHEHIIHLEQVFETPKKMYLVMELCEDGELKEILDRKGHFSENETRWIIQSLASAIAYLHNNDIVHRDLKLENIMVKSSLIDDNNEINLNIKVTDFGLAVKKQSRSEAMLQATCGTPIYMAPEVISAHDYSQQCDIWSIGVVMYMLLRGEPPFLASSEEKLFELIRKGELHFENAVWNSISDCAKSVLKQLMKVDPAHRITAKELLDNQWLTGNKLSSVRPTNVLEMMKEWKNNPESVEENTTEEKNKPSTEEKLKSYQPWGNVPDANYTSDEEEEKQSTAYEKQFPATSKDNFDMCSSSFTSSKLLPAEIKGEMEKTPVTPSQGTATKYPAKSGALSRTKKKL
PD-1 reversal – reversal of PD-1 mediated T-cell inhibition; primary human CD4 T cells, PD-L1 beads, CellTiter-Glo 96 h; activation, % (no concentration beside the values); 29,000 tested, under 10 active; call rule not given here;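 also: 0% = median vehicle wells and 100% = positive control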
Active calls of the source: *; ? = inconclusive; / = no result shown.

SMILES	NOMO-1 viab	STK33 kin inh	PD-1 reversal
C[C@H]1CN([C@@H](C)CO)C(=O)c2cc(NS(=O)(=O)c3ccc(Cl)cc3)ccc2O[C@H]1CN(C)Cc1ccc(C(=O)Nc2ccccc2N)cc1	111*	/	-1
C[C@H]1CN([C@@H](C)CO)C(=O)c2cc(NS(=O)(=O)c3ccc(F)cc3)ccc2O[C@@H]1CN(C)Cc1ccc(C(=O)Nc2ccccc2N)cc1	7	/	0
COc1ccc(NC(=O)COc2ccccc2Cl)cc1NC(=O)c1ccco1	-14	6	-1
C[C@H](CO)N1C[C@H](C)[C@@H](CN(C)Cc2ccc(C(=O)Nc3ccccc3N)cc2)Oc2c(NC(=O)c3ccncc3)cccc2C1=O	39	/	0
COc1ccc(OC(C)C(=O)Nc2cc(OC)cc(OC)c2)cc1 (centres undefined)	36	-3	1
Cc1cc(Cl)ccc1N(CC(=O)Nc1cc(Cl)cc(Cl)c1)S(C)(=O)=O	90*	2	-2
C[C@@H]1CN([C@@H](C)CO)C(=O)c2cc(NS(=O)(=O)c3ccc(F)cc3)ccc2O[C@@H]1CN(C)Cc1ccc(C(=O)Nc2ccccc2N)cc1	110*	/	-1
Cc1nn(C(C)C(=O)Nc2ccc(F)c(Cl)c2)c(C)c1[N+](=O)[O-] (centres undefined)	17	-4	-2
O=C(NCCO)c1cc[n+](CC(=O)c2cccs2)cc1	-7	/	0
Cc1ccc(S(=O)(=O)CCSc2sc(C#N)c3c2C(=O)CC(C)(C)C3)cc1	94*	/	-2
COc1ccc(NC(=O)Nc2cccc3c2O[C@@H](CN(C)Cc2ccccc2)[C@@H](C)CN([C@@H](C)CO)C3=O)cc1	49	/	1
C[C@@H]1CN([C@H](C)CO)C(=O)c2cc(NC(=O)NC3CCCCC3)ccc2O[C@@H]1CN(C)Cc1ccncc1	11	/	1
C[C@H](CO)N1C[C@H](C)[C@H](CN(C)Cc2ccc(Cl)c(Cl)c2)Oc2c(NC(=O)c3nc4ccccc4s3)cccc2C1=O	104*	/	-5
C[C@@H]1CN([C@@H](C)CO)C(=O)c2cccc(NC(=O)CCCCCC(=O)Nc3ccccc3N)c2O[C@@H]1CN(C)Cc1ccc(Oc2ccccc2)cc1	126*	/	-7
Nc1c2ccccc2nc2ccccc12	107*	0	/
C[C@H](CO)N1C[C@H](C)[C@H](CN(C)Cc2ccc(C(=O)Nc3ccccc3N)cc2)Oc2ccc(NC(=O)C3CC3)cc2C1=O	?	/	-2
C[C@H](CO)N1C[C@H](C)[C@H](CN(C)Cc2ccc3c(c2)OCO3)Oc2ccc(NC(=O)Cc3cn(C)c4ccccc34)cc2C1=O	92*	/	-2
C[C@@H]1CN([C@@H](C)CO)C(=O)c2cccc(NC(=O)Nc3ccccc3)c2O[C@@H]1CN(C)Cc1ccc(Oc2ccccc2)cc1	62	/	/
COc1ccc(NC(=O)Nc2cccc3c2O[C@@H](CN(C)Cc2ccc4c(c2)OCO4)[C@@H](C)CN([C@H](C)CO)C3=O)cc1	89*	/	0
COc1ccc(CN(C)C[C@@H]2OCCCC[C@@H](C)Oc3ccc(NC(=O)Nc4ccc(OC)cc4)cc3C(=O)N([C@H](C)CO)C[C@@H]2C)cc1	22	3	0
O=C(/C=C/c1ccc(O)cc1)NCCCCN(CCCN(CCCNC(=O)/C=C/c1ccc(O)cc1)C(=O)/C=C/c1ccc(O)cc1)C(=O)/C=C/c1ccc(O)cc1	71	2	0
C[C@H]1CN([C@@H](C)CO)C(=O)c2cc(NC(=O)Cc3cn(C)c4ccccc34)ccc2O[C@H]1CN(C)Cc1ccc2c(c1)OCO2	73	0	0
C[C@@H]1CCCCO[C@H](CN(C)Cc2ccc(Cl)c(Cl)c2)[C@@H](C)CN([C@H](C)CO)C(=O)c2cc(NS(=O)(=O)c3ccc(Cl)cc3)ccc2O1	116*	4	-5
COc1ccc(S(=O)(=O)Nc2ccc3c(c2)CC(=O)N([C@@H](C)CO)C[C@H](C)[C@@H](CN(C)Cc2ccc(Oc4ccccc4)cc2)O3)cc1	64	/	-1
C[C@H]1CN([C@@H](C)CO)C(=O)c2cccc(NC(=O)Nc3ccccc3)c2O[C@@H]1CN(C)Cc1ccccc1	36	/	/
SMILES	NOMO-1 viab	STK33 kin inh	PD-1 reversal
Cc1ccc(-c2nnc(-n3cnc4cc(C)c(C)cc43)c3ccccc23)cc1	42	/	1
C[C@@H]1CN([C@H](C)CO)C(=O)c2cccc(NC(=O)Nc3ccc4c(c3)OCO4)c2O[C@@H]1CN(C)Cc1ccc(Cl)c(Cl)c1	54	/	-3
C[C@@H]1CN([C@H](C)CO)C(=O)Cc2cc(NC(=O)Nc3ccc4c(c3)OCO4)ccc2O[C@H]1CN(C)Cc1ccc(Cl)c(Cl)c1	57	6	/
O=C1O[C@@H](c2ccccc2)[C@@H](c2ccccc2)N2[C@@H](c3ccc(OCCO)cc3)[C@]3(C(=O)Nc4ccc(C#CC5=CCCCC5)cc43)[C@@H](C(=O)N3CCN(c4ncccn4)CC3)[C@H]12	/	8	/
CCn1c(SCC(=O)Nc2ccc(F)cc2F)nnc1-c1ccccc1OC	29	1	-1
O=C(Nc1ccccc1)C(F)(F)F	14	/	-1
Cc1cccc(C2Sc3ccccc3N=C3c4ccccc4C(=O)C32)c1 (centres undefined)	104*	/	0
Cc1ccc(S(=O)(=O)Nc2ccc3c(c2)CC(=O)N([C@H](C)CO)C[C@@H](C)[C@H](CN(C)Cc2ccc(-c4ccccc4)cc2)O3)cc1	95*	3	-5
CC(C)(C)N1Sc2ccccc2NC1=S	9	2	7
C[C@H](CO)N1C[C@H](C)[C@@H](CN(C)Cc2ccncc2)Oc2c(NC(=O)c3nc4ccccc4s3)cccc2C1=O	74	/	-5
O=c1c2ccccc2nc(SCc2ccc3c(c2)OCO3)n1-c1ccccc1	11	/	2
Cc1ccc(S(=O)(=O)Nc2ccc3c(c2)CC(=O)N([C@@H](C)CO)C[C@@H](C)[C@@H](CN(C)Cc2ccc(C(=O)Nc4ccccc4N)cc2)O3)cc1	109*	/	1
C[C@@H]1CN([C@H](C)CO)C(=O)c2cccc(NC(=O)c3nc4ccccc4s3)c2O[C@H]1CN(C)Cc1ccc(-c2ccccc2)cc1	53	/	/
COC(=O)c1ccccc1NC(=O)C1CCCN(S(=O)(=O)c2ccc(Br)cc2)C1 (centres undefined)	/	0	/
CCN(CC)S(=O)(=O)c1ccc(C(=O)Nc2ccc3c(c2)OC(C)(C)O3)cc1	?	0	-8
Cc1ccccc1NC(=O)c1ccccc1NC(=O)c1ccccc1	30	/	1
COc1cc(NC(=O)COc2ccccc2Cl)ccc1NC(=O)c1cc2ccccc2o1	104*	7	-3
CS(=O)(=O)N(CC(=O)Nc1cccc(C(F)(F)F)c1)c1cc(Cl)c(Cl)cc1Cl	140*	1	-3
COCCN1C(=O)/C(=C/c2cn(CC(=O)OC)c3ccccc23)C(=O)N(c2ccccc2)C1=O	28	/	1
CSc1ccccc1NC(=O)C(C)N(c1ccccc1)S(C)(=O)=O (centres undefined)	7	3	-1
C[C@H](CO)N1C[C@H](C)[C@@H](CN(C)S(=O)(=O)c2ccccc2)Oc2c(NC(=O)c3nc4ccccc4s3)cccc2C1=O	30	/	0
C[C@@H]1CN([C@H](C)CO)C(=O)Cc2cc(NC(=O)CCN3CCOCC3)ccc2O[C@H]1CN(C)Cc1ccc(C(=O)Nc2ccccc2N)cc1	-3	/	0
COC(=O)CSc1nnc(-c2sc3ccccc3c2Cl)n1-c1ccccc1	30	1	-1
COc1ccccc1-c1c(C(F)(F)F)oc2cc(OCC(=O)OC(C)C)ccc2c1=O	96*	0	/
CC(NS(=O)(=O)c1ccc(Br)cc1)C(=O)Nc1ccccc1 (centres undefined)	-5	-5	1
CC1(C)CC[C@@]2(C(=O)O)C(C1)C1=CCC3[C@@]4(C)CC[C@H](O[C@@H]5O[C@H](C(=O)O)[C@@H](O[C@@H]6OC[C@@H](O)[C@H](O)[C@H]6O)[C@H](O)[C@H]5O)C(C)(C)C4CC[C@@]3(C)[C@]1(C)C[C@H]2O (some centres undefined)	/	-5	/
Cc1nc(SCC(=O)Nc2cccc(Cl)c2Cl)nc2c1CCCC2	-6	0	/

Compound activity: PubChem BioAssay, Broad Institute
